Test results from PubChem BioAssay AID1159580 (chemical genetic matrix, 2015).
Out of some 5,500 compounds screened, about 2,000 (36%) were called active. About 18% were inconclusive and are not listed. The list shows a part of the results. Unmarked numbers belong to inactive results. Cut-off read from the data, not from the text of the source: active = normalized growth mostly below about 0.91 (no sharp cut-off); inconclusive = no clear call, values can overlap the other calls; inactive = mostly above about 0.92.

Assay: chemical genetic growth profiling, strain panel (AID 1159580);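 note: tested at 20 µM; growth read once vehicle control cultures reached saturation at 30 °C; 1 = growth at the plate median or of vehicle wells; lower values mean less growth of the strain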
Conditions: S. cerevisiae deletion strains, growth OD

## O=C(Nc1ccc(Cl)cc1)O/N=C\c1ccn(-c2ccccc2)n1
Locus YAR019C, strain CDC15, stronger effect = lower value
  normalized growth: 0.958
Locus YBL105C, strain PKC1, stronger effect = lower value
  normalized growth: 0.963
Locus YBR135W, strain CKS1, stronger effect = lower value
  normalized growth: 0.95
Locus YBR136W, strain MEC1, stronger effect = lower value
  normalized growth: 0.937
Locus YBR160W, strain CDC28, stronger effect = lower value
  normalized growth: 0.962
Locus YDL017W, strain CDC7, stronger effect = lower value
  normalized growth: 0.971
Locus YDL028C, strain MPS1, stronger effect = lower value
  normalized growth: 0.955
Locus YDL101C, strain DUN1, stronger effect = lower value
  normalized growth: 0.975
Locus YDL108W, strain KIN28, stronger effect = lower value
  normalized growth: 0.941
Locus YDL132W, strain cdc53, stronger effect = lower value
  normalized growth: 0.954
Locus YDL214C, strain PRR2, stronger effect = lower value
  normalized growth: 0.8
Locus YDR052C, strain DBF4, stronger effect = lower value
  normalized growth: 0.982
Locus YDR054C, strain cdc34, stronger effect = lower value
  normalized growth: 0.952
Locus YDR226W, strain ADK1, stronger effect = lower value
  normalized growth: 0.965
Locus YDR477W, strain SNF1, stronger effect = lower value
  normalized growth: 0.859
Locus YER123W, strain YCK3, stronger effect = lower value
  normalized growth: 0.811
Locus YER133W, strain GLC7, stronger effect = lower value
  normalized growth: 0.882
Locus YFL009W, strain cdc4, stronger effect = lower value
  normalized growth: 0.961
Locus YFL029C, strain CAK1, stronger effect = lower value
  normalized growth: 0.955
Locus YFR003C, strain YPI1, stronger effect = lower value
  normalized growth: 0.96
Locus YFR019W, strain FAB1, stronger effect = lower value
  normalized growth: 0.956
Locus YFR028C, strain CDC14, stronger effect = lower value
  normalized growth: 0.953
Locus YGR040W, strain KSS1, stronger effect = lower value
  normalized growth: 0.876
Locus YGR052W, strain FMP48, stronger effect = lower value
  normalized growth: 0.845
Locus YGR092W, strain DBF2, stronger effect = lower value
  normalized growth: 0.775
Locus YHR030C, strain SLT2, stronger effect = lower value
  normalized growth: 0.611 (active)
Locus YHR079C, strain IRE1, stronger effect = lower value
  normalized growth: 0.654
Locus YHR082C, strain KSP1, stronger effect = lower value
  normalized growth: 0.835
Locus YHR205W, strain SCH9, stronger effect = lower value
  normalized growth: 0.559 (active)
Locus YIL147C, strain SLN1, stronger effect = lower value
  normalized growth: 0.953
Locus YJL095W, strain BCK1, stronger effect = lower value
  normalized growth: 0.738
Locus YJL128C, strain PBS2, stronger effect = lower value
  normalized growth: 0.877
Locus YJL157C, strain FAR1, stronger effect = lower value
  normalized growth: 0.857
Locus YJR016C, strain ILV3, stronger effect = lower value
  normalized growth: 0.961
Locus YJR066W, strain TOR1 (second series), stronger effect = lower value
  normalized growth: 0.605 (active)
Locus YJR066W, strain TOR1, stronger effect = lower value
  normalized growth: 0.834
Locus YKL048C, strain ELM1, stronger effect = lower value
  normalized growth: 0.886
Locus YKL067W, strain YNK1, stronger effect = lower value
  normalized growth: 0.82
Locus YKL101W, strain HSL1, stronger effect = lower value
  normalized growth: 0.798
Locus YKL193C, strain SDS22, stronger effect = lower value
  normalized growth: 0.948
Locus YKL203C, strain TOR2, stronger effect = lower value
  normalized growth: 0.947
Locus YLR113W, strain HOG1, stronger effect = lower value
  normalized growth: 0.6 (active)
Locus YLR133W, strain CKI1, stronger effect = lower value
  normalized growth: 0.829
Locus YLR403W, strain SFP1, stronger effect = lower value
  normalized growth: 0.87
Locus YML070W, strain DAK1, stronger effect = lower value
  normalized growth: 0.804
Locus YMR001C, strain CDC5, stronger effect = lower value
  normalized growth: 0.95
Locus YMR205C, strain PFK2 (second series), stronger effect = lower value
  normalized growth: 0.779
Locus YMR277W, strain FCP1, stronger effect = lower value
  normalized growth: 0.948
Locus YNL006W, strain LST8, stronger effect = lower value
  normalized growth: 0.954
Locus YNL020C, strain ARK1, stronger effect = lower value
  normalized growth: 0.782
Locus YNL161W, strain CBK1, stronger effect = lower value
  normalized growth: 0.97
Locus YNL183C, strain NPR1, stronger effect = lower value
  normalized growth: 0.732
Locus YNL207W, strain RIO2, stronger effect = lower value
  normalized growth: 0.954
Locus YNL222W, strain SSU72, stronger effect = lower value
  normalized growth: 0.946
Locus YNL307C, strain MCK1 (second series), stronger effect = lower value
  normalized growth: 0.785
Locus YOL078W, strain AVO1, stronger effect = lower value
  normalized growth: 0.956
Locus YOL136C, strain PFK27, stronger effect = lower value
  normalized growth: 0.797
Locus YOR061W, strain CKA2, stronger effect = lower value
  normalized growth: 0.875
Locus YOR119C, strain RIO1, stronger effect = lower value
  normalized growth: 0.929
Locus YOR231W, strain MKK1, stronger effect = lower value
  normalized growth: 0.688
Locus YOR329C, strain SCD5, stronger effect = lower value
  normalized growth: 0.954
Locus YPL031C, strain PHO85, stronger effect = lower value
  normalized growth: 0.851
Locus YPL153C, strain RAD53, stronger effect = lower value
  normalized growth: 0.885
Locus YPL204W, strain HRR25, stronger effect = lower value
  normalized growth: 0.869
Locus YPL209C, strain IPL1, stronger effect = lower value
  normalized growth: 0.959
Locus YPL256C, strain CLN2, stronger effect = lower value
  normalized growth: 0.662 (active)
Locus YPR025C, strain CCL1, stronger effect = lower value
  normalized growth: 0.953
Locus YPR106W, strain ISR1, stronger effect = lower value
  normalized growth: 0.937
Locus YPR111W, strain DBF20, stronger effect = lower value
  normalized growth: 0.929
Strain NNK1, stronger effect = lower value
  normalized growth: 0.903
Strain TSCII, stronger effect = lower value
  normalized growth: 0.95

## CS(=N)(=O)CC[C@H](N)C(=O)O (some centres not stated)
Locus YAL013W, strain DEP1, stronger effect = lower value
  normalized growth: 0.995
Locus YAL040C, strain CLN3, stronger effect = lower value
  normalized growth: 0.993
Locus YCL061C, strain MRC1 (second series), stronger effect = lower value
  normalized growth: 0.997
Locus YDR150W, strain NUM1, stronger effect = lower value
  normalized growth: 1.02
Locus YDR363W, strain ESC2, stronger effect = lower value
  normalized growth: 0.962
Locus YER002W, strain NOP16, stronger effect = lower value
  normalized growth: 1
Locus YGR078C, strain PAC10, stronger effect = lower value
  normalized growth: 0.969
Locus YJR075W, strain HOC1, stronger effect = lower value
  normalized growth: 1.01
Locus YMR263W, strain SAP30, stronger effect = lower value
  normalized growth: 1.01
Locus YNL128W, strain TEP1, stronger effect = lower value
  normalized growth: 0.991
Locus YNL175C, strain NOP13, stronger effect = lower value
  normalized growth: 0.989
Locus YNL197C, strain WHI3, stronger effect = lower value
  normalized growth: 0.983
Locus YNL224C, strain SQS1, stronger effect = lower value
  normalized growth: 0.999
Locus YOR083W, strain WHI5 (second series), stronger effect = lower value
  normalized growth: 0.989
Locus YPL055C, strain LGE1, stronger effect = lower value
  normalized growth: 1
Locus YPL241C, strain CIN2, stronger effect = lower value
  normalized growth: 1
